Source: the supplement of paper PMC10849652
Of roughly 7,900 targets only a part is listed; those with a hit were picked by preference. About 0.6% of all pairs of compound and target were hits.

Experiments:
Assay in all cases: log2 fold change, soluble protein after heating vs DMSO (PISA); higher = thermal stabilisation; K562 cells, 10 uM, 30 min; active = over 0.2 and 3.5 SD of the protein, either way, in both replicates (recomputed)
[1] = compound: C1=CC=C(C=C1)[C@H](COC2=CC3=C(C=C2)NC(=O)N3)NC(=O)C4=CC=CN(C4=O)CC5=CC(=C(C=C5)F)F
Procedure, shortened: (§1)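 Aliquots of K562 cells (2×10^6 cells/mL) treated with 10 μM compound for 30 min were heated for 3 min over 48°C-58°C. After pooling and extraction in PBS with 0.5% NP-40 at 4°C, soluble protein from a 21,000xg, 90 min spin was quantified by TMTpro 16plex LC-MS/MS with channel sums equalised. Thermal stability is expressed against control samples, from duplicates, as a log2 fold change.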

[2] = compound: CC1=C(SC2=C1C(=N[C@H](C3=NN=C(N32)C)CC(=O)N)C4=CC=C(C=C4)Cl)C
Procedure, shortened: as §1

[3] = compound: CC1=C2C(=CC=C1)N=C(N(C2=O)C3=CC=CC=C3C)CN4C=NC5=C(N=CN=C54)N
Procedure, shortened: as §1

[4] = compound: Cc1sc2c(c1C)C(c1ccc(Cl)cc1)=N[C@@H](CC(=O)OC(C)(C)C)c1nnc(C)n1-2
Procedure, shortened: as §1

[5] = compound: c1ccc([C@@H]2C[C@H]2NC2CCNCC2)cc1
Procedure, shortened: as §1

Measured: log2 fold change

NUP98 (UniProt P52948)
Sequence of UniProt P52948 (P52948 whole entry, looked up): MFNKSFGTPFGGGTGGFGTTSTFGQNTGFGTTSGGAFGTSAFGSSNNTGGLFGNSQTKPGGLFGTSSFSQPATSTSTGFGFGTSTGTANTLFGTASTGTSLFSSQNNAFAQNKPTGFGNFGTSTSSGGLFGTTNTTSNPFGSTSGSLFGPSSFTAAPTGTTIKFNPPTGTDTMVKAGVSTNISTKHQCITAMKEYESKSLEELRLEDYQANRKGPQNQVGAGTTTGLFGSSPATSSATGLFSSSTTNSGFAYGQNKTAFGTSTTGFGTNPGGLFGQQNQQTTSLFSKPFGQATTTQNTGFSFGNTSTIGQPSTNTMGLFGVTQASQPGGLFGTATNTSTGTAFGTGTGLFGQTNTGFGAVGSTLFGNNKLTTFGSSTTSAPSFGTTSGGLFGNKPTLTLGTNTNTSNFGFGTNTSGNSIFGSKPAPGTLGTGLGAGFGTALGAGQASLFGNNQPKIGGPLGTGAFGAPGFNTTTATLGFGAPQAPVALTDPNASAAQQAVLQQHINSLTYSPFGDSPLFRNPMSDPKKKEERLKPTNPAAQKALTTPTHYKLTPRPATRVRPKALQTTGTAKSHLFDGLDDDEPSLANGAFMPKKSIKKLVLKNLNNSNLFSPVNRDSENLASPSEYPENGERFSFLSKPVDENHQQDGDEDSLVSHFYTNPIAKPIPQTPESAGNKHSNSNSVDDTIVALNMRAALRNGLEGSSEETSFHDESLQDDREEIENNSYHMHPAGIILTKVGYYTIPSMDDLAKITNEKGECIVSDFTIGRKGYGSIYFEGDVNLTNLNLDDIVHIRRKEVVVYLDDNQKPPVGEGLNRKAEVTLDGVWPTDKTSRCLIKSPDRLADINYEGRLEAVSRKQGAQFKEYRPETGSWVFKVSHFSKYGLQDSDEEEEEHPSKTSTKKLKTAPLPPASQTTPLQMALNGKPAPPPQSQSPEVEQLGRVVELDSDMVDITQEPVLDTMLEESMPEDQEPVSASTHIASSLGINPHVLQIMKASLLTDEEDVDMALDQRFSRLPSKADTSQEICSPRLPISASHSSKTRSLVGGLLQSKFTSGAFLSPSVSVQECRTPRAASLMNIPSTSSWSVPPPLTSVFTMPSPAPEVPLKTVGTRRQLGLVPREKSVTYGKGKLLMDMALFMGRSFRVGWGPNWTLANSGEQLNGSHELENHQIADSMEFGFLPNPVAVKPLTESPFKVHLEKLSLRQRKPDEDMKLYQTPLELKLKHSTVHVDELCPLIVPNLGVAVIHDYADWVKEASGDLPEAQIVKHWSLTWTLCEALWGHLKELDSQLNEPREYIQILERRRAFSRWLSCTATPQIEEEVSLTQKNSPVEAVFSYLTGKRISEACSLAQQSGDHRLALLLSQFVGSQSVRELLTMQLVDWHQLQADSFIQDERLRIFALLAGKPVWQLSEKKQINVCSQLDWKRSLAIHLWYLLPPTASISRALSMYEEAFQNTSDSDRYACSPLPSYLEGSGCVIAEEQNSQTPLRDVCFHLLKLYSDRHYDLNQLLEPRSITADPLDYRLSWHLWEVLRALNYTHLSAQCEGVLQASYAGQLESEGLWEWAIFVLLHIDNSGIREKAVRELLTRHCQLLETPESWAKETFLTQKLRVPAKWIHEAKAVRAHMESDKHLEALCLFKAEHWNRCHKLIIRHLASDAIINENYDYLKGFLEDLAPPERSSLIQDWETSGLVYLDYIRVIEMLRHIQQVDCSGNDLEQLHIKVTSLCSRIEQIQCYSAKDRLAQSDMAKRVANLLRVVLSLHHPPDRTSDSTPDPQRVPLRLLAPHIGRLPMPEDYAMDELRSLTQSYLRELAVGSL
inactive: [1] -0.041 | [2] 0.032 | [3] 0.071 | [4] -0.005 | [5] -0.011

NECTIN2 (UniProt Q92692)
Sequence of UniProt Q92692 (Q92692 whole entry, looked up): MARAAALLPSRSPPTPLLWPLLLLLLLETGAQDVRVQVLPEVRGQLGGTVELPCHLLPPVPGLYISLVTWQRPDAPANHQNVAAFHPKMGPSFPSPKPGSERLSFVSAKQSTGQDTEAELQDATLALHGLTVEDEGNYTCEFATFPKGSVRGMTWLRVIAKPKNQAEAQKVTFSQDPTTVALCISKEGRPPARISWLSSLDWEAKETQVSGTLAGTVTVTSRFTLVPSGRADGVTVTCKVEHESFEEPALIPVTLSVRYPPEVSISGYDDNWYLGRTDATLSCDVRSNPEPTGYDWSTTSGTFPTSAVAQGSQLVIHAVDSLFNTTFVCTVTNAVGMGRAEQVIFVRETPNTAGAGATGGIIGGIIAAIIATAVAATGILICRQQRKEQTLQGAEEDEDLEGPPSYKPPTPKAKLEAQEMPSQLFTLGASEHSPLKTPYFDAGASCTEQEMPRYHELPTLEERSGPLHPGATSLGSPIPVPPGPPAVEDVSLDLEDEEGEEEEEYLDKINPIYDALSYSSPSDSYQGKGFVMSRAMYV
inactive: [1] 0.017 | [2] 0.031 | [3] -0.019 | [4] -0.009 | [5] -0.012

MT-ND4 (UniProt P03905)
inactive: [1] -0.124 | [2] -0.017 | [3] -0.045 | [4] -0.057 | [5] 0.036

NA, A0A096LPI6
inactive: [1] 0.055 | [2] -0.023 | [3] -0.001 | [4] 0.017 | [5] 0.023

OTULIN (UniProt Q96BN8)
Sequence of UniProt Q96BN8 (Q96BN8 whole entry, looked up): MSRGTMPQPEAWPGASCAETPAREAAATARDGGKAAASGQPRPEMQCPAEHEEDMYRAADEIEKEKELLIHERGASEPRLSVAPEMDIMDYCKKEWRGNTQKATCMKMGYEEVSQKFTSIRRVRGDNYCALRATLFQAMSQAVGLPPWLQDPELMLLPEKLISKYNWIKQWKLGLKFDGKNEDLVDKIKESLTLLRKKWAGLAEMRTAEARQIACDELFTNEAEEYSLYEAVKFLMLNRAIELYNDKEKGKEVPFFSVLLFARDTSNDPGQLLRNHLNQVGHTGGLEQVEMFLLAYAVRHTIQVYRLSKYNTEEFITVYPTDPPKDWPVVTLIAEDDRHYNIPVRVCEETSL
inactive: [1] -0.07 | [2] -0.019 | [3] 0.124 | [4] 0.005 | [5] 0.005

NA, A0A494C071
inactive: [1] -0.172 | [2] -0.016 | [3] 0.236 | [4] 0.07 | [5] 0.072

NPEPPS (UniProt P55786)
Sequence of UniProt P55786 (P55786 whole entry, looked up): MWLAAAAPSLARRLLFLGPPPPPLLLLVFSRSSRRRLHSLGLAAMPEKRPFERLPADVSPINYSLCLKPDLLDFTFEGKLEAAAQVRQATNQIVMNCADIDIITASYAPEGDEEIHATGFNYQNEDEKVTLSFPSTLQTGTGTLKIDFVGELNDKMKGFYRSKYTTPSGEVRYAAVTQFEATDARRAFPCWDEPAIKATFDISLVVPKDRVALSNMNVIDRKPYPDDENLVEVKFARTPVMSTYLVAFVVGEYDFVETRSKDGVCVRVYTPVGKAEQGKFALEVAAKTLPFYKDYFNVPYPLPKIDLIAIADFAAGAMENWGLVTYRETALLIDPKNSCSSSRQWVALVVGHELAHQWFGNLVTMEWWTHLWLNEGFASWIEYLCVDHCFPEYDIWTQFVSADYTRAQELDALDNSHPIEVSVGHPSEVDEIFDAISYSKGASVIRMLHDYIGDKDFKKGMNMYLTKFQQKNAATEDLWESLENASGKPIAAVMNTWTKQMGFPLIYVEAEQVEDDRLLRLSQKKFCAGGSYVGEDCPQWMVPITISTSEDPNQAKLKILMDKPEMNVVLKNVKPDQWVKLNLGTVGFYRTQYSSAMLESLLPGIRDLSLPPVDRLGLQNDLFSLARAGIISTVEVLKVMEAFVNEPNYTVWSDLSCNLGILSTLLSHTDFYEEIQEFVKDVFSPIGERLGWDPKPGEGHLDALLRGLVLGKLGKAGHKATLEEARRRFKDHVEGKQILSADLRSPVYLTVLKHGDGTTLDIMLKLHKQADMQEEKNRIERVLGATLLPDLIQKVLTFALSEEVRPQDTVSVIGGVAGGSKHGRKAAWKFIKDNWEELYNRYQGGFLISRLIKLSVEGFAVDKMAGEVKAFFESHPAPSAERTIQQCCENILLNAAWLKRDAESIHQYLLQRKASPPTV
inactive: [1] -0.044 | [2] 0.064 | [3] 0.159 | [4] -0.003 | [5] -0.051

NGLY1 (UniProt Q96IV0)
Sequence of UniProt Q96IV0 (Q96IV0 whole entry, looked up): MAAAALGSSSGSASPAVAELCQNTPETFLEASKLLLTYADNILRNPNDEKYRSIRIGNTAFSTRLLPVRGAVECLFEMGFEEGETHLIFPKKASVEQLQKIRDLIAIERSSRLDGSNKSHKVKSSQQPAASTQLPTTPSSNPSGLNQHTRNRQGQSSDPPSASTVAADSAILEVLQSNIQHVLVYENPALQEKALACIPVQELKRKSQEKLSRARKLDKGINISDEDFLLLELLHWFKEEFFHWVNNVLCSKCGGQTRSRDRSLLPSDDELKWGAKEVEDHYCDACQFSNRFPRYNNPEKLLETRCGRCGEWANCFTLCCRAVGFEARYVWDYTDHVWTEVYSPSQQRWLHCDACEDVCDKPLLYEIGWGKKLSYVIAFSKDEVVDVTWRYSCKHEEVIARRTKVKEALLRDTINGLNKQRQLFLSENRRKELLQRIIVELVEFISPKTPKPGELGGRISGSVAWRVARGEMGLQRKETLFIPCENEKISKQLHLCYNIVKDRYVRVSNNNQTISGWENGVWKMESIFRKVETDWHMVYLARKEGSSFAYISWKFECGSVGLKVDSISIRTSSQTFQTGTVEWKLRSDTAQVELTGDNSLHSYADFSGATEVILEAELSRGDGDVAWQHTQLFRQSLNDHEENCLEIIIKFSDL
inactive: [1] -0.084 | [2] 0.01 | [3] 0.114 | [4] 0.014 | [5] -0.046

NR2C2AP isoform 2 (UniProt Q86WQ0)
Sequence of UniProt Q86WQ0 (Q86WQ0 whole entry, looked up): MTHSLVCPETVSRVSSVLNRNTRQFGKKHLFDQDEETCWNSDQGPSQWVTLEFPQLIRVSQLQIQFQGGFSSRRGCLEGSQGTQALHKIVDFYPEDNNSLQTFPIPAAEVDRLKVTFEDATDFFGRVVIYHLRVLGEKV
inactive: [1] -0.016 | [2] 0.043 | [3] 0.081 | [4] -0.067 | [5] 0.032

NTMT1 (UniProt Q9BV86)
inactive: [1] 0.001 | [2] 0.034 | [3] 0.079 | [4] -0.118 | [5] -0.049

NMNAT1 (UniProt Q9HAN9)
inactive: [1] 0.1 | [2] -0.055 | [3] -0.088 | [4] 0.304 | [5] 0.02

MRPS27 isoform 2 (UniProt Q92552)
inactive: [1] -0.063 | [2] 0.04 | [3] 0.01 | [4] 0.035 | [5] -0.059

MYH16 (UniProt Q9H6N6)
inactive: [1] -0.164 | [2] -0.042 | [3] -0.142 | [4] 0.069 | [5] -0.034

NCL (UniProt P19338)
inactive: [1] 0.158 | [2] -0.365 | [3] -0.299 | [4] 0.227 | [5] 0

MRPS31 (UniProt Q92665)
inactive: [1] -0.042 | [2] 0.028 | [3] 0.021 | [4] 0.044 | [5] -0.031

MTHFS (UniProt P49914)
inactive: [1] -0.075 | [2] 0.035 | [3] -0.086 | [4] -0.023 | [5] -0.061

PAFAH1B2 (UniProt P68402)
inactive: [1] -0.042 | [2] -0.078 | [3] 0.078 | [4] 0.004 | [5] 0.082

MON1B (UniProt Q7L1V2)
inactive: [1] -0.032 | [2] 0.044 | [3] 0.056 | [4] -0.008 | [5] -0.064

NSUN2 (UniProt Q08J23)
inactive: [1] -0.019 | [2] 0.023 | [3] 0.003 | [4] 0 | [5] 0.003

ORC5 (UniProt O43913)
inactive: [1] -0.081 | [2] 0.02 | [3] 0.144 | [4] -0.016 | [5] -0.044

MOV10 (UniProt Q9HCE1)
inactive: [1] 0.067 | [2] -0.095 | [3] -0.095 | [4] 0.145 | [5] 0.057

MND1 (UniProt Q9BWT6)
Sequence of UniProt Q9BWT6 (Q9BWT6 whole entry, looked up): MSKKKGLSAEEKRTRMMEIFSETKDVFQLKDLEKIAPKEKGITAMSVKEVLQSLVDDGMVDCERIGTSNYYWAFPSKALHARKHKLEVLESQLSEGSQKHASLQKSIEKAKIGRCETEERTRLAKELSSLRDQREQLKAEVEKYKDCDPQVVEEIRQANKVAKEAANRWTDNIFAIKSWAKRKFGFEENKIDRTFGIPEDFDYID
inactive: [1] 0.009 | [2] 0.012 | [3] 0.081 | [4] 0.088 | [5] 0.102

MPP1 (UniProt Q00013)
inactive: [1] -0.055 | [2] -0.06 | [3] 0.051 | [4] -0.024 | [5] 0.013

NEDD4L (UniProt Q96PU5)
inactive: [1] 0.014 | [2] 0.038 | [3] 0.039 | [4] 0.054 | [5] 0.027

NOB1 (UniProt Q9ULX3)
Sequence of UniProt Q9ULX3 (Q9ULX3 whole entry, looked up): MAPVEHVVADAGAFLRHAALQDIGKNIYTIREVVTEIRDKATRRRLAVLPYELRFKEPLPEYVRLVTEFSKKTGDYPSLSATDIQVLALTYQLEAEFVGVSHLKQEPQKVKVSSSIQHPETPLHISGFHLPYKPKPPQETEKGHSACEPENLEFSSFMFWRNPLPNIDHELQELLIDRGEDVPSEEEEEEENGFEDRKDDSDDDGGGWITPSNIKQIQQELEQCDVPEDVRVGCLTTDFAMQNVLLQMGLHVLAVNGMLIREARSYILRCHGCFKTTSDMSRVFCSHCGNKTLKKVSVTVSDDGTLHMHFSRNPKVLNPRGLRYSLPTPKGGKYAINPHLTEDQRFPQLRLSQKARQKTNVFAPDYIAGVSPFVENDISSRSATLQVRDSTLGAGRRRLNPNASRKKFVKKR
inactive: [1] -0.048 | [2] -0.033 | [3] 0.048 | [4] 0.067 | [5] -0.06
